HCV inhibitor: HCV inhibition | Huh7.5.1 HCVcc-Cre infection, luciferase reporter, 44 h | Potency, µM (titrated, usually from 41.8 µM), for the others: at the highest dose activity change, negative = inhibition, usual class: inhibitors | actives 3.4% (n = 340,000) | AID 651820; further: potency means the concentration at half of the fitted maximal effect; on the % scale 0 is the no-effect control and ±100 the full control effect
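Infectious HCV cell culture screen: compound-treated cells (1,000/well, pre-plated 4 h) are infected with HCVcc-Cre at roughly 0.5 moi and grown 44 h. Infection is quantified by luciferase signal after 15 min substrate incubation at room temperature.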
Shiga inhibitor: inhibitors of Shiga toxin in Vero cells | AID 2315 | Vero cells, Shiga toxin protein synthesis inhibition reporter | inhibition, % at 38.7 µM | actives 9.2% (n = 290,000); in the data active means inhibition mostly above about 28%, no sharp cut-off; inactive means mostly below about 43%; further: 0% is about no effect
Marburg entry inh: Marburg virus entry inhibition | Marburg virus pseudotyped entry inhibition, cell reporter | Potency, µM (titrated, usually from 37.8 µM), for inactives: at the highest dose activity change, negative = inhibition, actives largely listed as inhibitors | actives 1.8% (n = 300,000); calls by dose curve; tested in HEK293 cells; further: potency means the concentration at half of the fitted maximal effect; on the % scale 0 is the no-effect control and ±100 the full control effect
FMDV antiviral: blocks foot and mouth disease virus; FMDV antiviral cell-based qHTS; Potency, µM (series often up to 57.9 µM), without a hit: top-dose activity change, negative = inhibition, actives largely listed as inhibitors; actives 1.2% (n = 410,000); AID 1159524; calls by dose curve; tested in HEK293T cells; further: read-out not given here; potency means the concentration at half of the fitted maximal effect; on the % scale 0 is the no-effect control and ±100 the full control effect; nearly all actives have a fitted effect of over 45% in size
LASV entry inh: blocks Lassa virus binding to or entry into cells; Potency, µM (series often up to 37.9 µM), inactives show at the top dose activity change, negative = inhibition, usual class: inhibitors; Lassa virus pseudotype entry inhibition, cell reporter; actives 1.2% (n = 300,000); calls by dose curve; tested in HEK293 cells; further: potency means the concentration at half of the fitted maximal effect; on the % scale 0 is the no-effect control and ±100 the full control effect; nearly all actives have a fitted effect of over 50% in size
Cycloheximide cs: counter-screen for Shiga toxin inhibitors: cycloheximide protein synthesis inhibition. cell reporter, cycloheximide protein synthesis inhibition counterscreen. actives 12% (n = 300,000). max response, %. AID 2314; in the data active means max response mostly above about 13%, no sharp cut-off; inactive means mostly below about 14%; further: read at 38.3 µM for the half of the compounds with a filed dose; 0% is about no effect
HCV inh confirm: confirmation of hepatitis C virus inhibitors; shares compounds with HCV inhibitor; HCVcc-Cre infectious virus cell assay, luciferase, inhibition; Potency, µM (titrated, usually from 41.8 µM), for the others: top-dose activity, negative = inhibition, actives largely listed as inhibitors; actives 78% (n = 640); further: potency means the concentration at half of the fitted maximal effect; nearly all actives have a fitted effect of over 80% in size
HCV host tox: counter-screen for HCV inhibitors: host cell cytotoxicity | shares compounds with HCV inhibitor | HCV host cell line cytotoxicity counterscreen | Potency, µM (doses to about 41.8 µM), for the others: at the top dose activity change, negative = cytotoxicity, actives largely listed as inhibitors | actives 22% (n = 640) | AID 720576;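 further: potency means the concentration at half of the fitted maximal effect; 44 h compound exposure; on the % scale 0 is the no-effect control and ±100 the full control effect; nearly all actives have a fitted effect of over 55% in size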
Active calls of the source: *; ? = inconclusive; . = no result shown; [ ] = dose if it differs, or a comment. Shown are actives, neighbours in structure and some others; about 13% of the full set was active somewhere. Unless noted, the call rests on the fitted dose curve; in most records, active means well fitted curve in the direction sought with a large enough effect; inconclusive means small, poorly fitted or top-dose-only effect, or another doubt; inactive means no such curve, though single readings can be large; an effect the other way counts as inactive or inconclusive.

SMILES	HCV inhibitor	Shiga inhibitor	Marburg entry inh	FMDV antiviral	LASV entry inh	Cycloheximide cs	HCV inh confirm	HCV host tox
Cc1nc(NC(=O)c2ccccc2)sc1-c1csc(Nc2ccc(F)cc2)n1	.	22	.	.	.	10	.	.
CCC(=O)N(Cc1ccco1)c1nc(-c2ccccc2)cs1	?	3	-11%	6%	-14%	-5	?	29%
CN1CCc2nc(SCC(=O)Nc3cccc(F)c3)c(C#N)c(-c3cccs3)c2C1	?	53*	-23%	14%	4%	37	?	35%
COc1cc(C(=O)N2CCN(C(=O)c3cc(-c4ccc(Br)cc4)n[nH]3)CC2)cc(OC)c1OC	-7%	25	.	-14%	.	13	.	.
O=C(c1cnccn1)N1CCCC(N2CCN(c3cccc(Cl)c3)CC2)C1 (configuration not stated)	11%	-16	15%	7%	4%	10	.	.
COc1cc(C(=O)O/N=C(\N)c2ccc([N+](=O)[O-])cc2)cc(OC)c1OC	?	-5	-4%	-24%	-23%	-3	?	26%
COC(=O)c1cc(C(=O)c2ccc(Cl)cc2)n2c(=O)/c(=C\N(C)C)sc12	2.8µM*	-18	-9%[46.1 µM]	-17%	-15%[46.1 µM]	4	7.9µM*	-45%
COc1cc(OC)cc(-c2c(-c3ccc(F)cc3)c3cc(-c4ccc5[nH]ccc5c4)ccc3n2C)c1	3.2µM*	.	.	52%	.	.	7.9µM*	?
CNc1nc(N/N=C/c2cc3c(cc2[N+](=O)[O-])OCO3)nc(Nc2ccccc2)n1	1µM*	-32	16µM*	?	?	-2	14µM*	31µM*
CCOC(=O)c1ccc(N2CCN(c3cc(Cl)ccc3C)CC2)c(NC(=O)Nc2ccc(OCC)cc2)c1	.	.	.	-15%	-1%[46.1 µM]	.	.	.
O=S1(=O)c2ccc(Br)cc2N2CCC[C@@H]2CN1Cc1ccc(Cl)cc1	8.9µM*	.	.	?	?	.	?	24%
O=C1Nc2ccccc2Oc2cc([N+](=O)[O-])ccc21	-10%	42	10%[46.1 µM]	7%	10%[46.1 µM]	31	.	.
CCOc1ccc2[nH]c3c(N4CCC5(CC4)OCCO5)ncnc3c2c1	?	-7	?	-27%	?	0	.	.
CC#CCOC(=O)c1c(C)nc2sc3c(c2c1N)CCC(O)C3 (configuration not stated)	7.1µM*	.	-38%	?	?	.	22µM*	?
Cc1ccc2c(c1)c1c3n2CC(=C2C(=O)OC(C)(C)OC2=O)NC3CCC1 (configuration not stated)	5µM*	28	-29%	.	-22%	-1	28µM*	-34%
CCCn1c(NC(=O)c2cccc(S(=O)(=O)N3CCCC3)c2)nc2ccccc21	5µM*	0	6.5µM*	32µM*	?	-8	10µM*	8.9µM*
CSCC(=O)NC1CCCN(C2Cc3ccccc3C2)C1 (configuration not stated)	2%	-4	.	-22%	.	-1	.	.
CN1CCC(=C2c3ccccc3CCc3sccc32)CC1	?	-17	.	?	.	-4	3.1µM*	-23%
O=c1c2ccccc2nc(-c2ccco2)n1/N=C/c1ccccc1O	4%	-32	13%	-2%	-9%	2	.	.
Clc1ccc(-c2nnc3n2CCCCS3)cc1	14%	21	?	0%	2%	-4	.	.
COc1ccccc1-c1nc(N)n[nH]1	24%	-4	.	-11%	.	-1	.	.
Cn1c(=O)c2c(nc(SCC(=O)NCc3ccc4c(c3)OCO4)n2Cc2ccccc2)n(C)c1=O	2%	0	-12%	0%	7%	1	?	13%
CC(=O)c1cc2c(cc1NC(=O)c1ccc(Cl)cc1)OCCO2	1%	.	3%	-24%	17%	-2	.	.
CN(C(=O)COC(=O)c1ccc(Cl)s1)C1(C#N)CCCCC1	18%	.	-1%[46.1 µM]	27%	-5%	.	.	.
COc1ccc(CNC(=O)COc2cc(O)c3c(c2)OC(C)(C)CC3=O)c(OC)c1	?	-6	.	-23%	.	-1	.	.
SMILES	HCV inhibitor	Shiga inhibitor	Marburg entry inh	FMDV antiviral	LASV entry inh	Cycloheximide cs	HCV inh confirm	HCV host tox
O=C(CSc1nc2nn(-c3ccccc3)c(=O)c-2c2n1CCCCC2)Nc1ccccc1[N+](=O)[O-]	?	.	3%	15%	-4%	.	14µM*	35%
Cn1c(=O)c2c(nc(SCC(=O)NCc3ccc4c(c3)OCO4)n2Cc2ccc(F)cc2)n(C)c1=O	?	6	-12%	-23%	-24%	0	14µM*	26%
C=C(NC(=O)C(=C)NC(=O)c1csc(C2=NC3c4csc(n4)C4NC(=O)c5csc(n5)C(C(C)(O)C(C)O)NC(=O)C5CSC(=N5)/C(=C/C)NC(=O)C(C(C)O)NC(=O)c5csc(n5)C3(CC2)NC(=O)C(C)NC(=O)C(=C)NC(=O)C(=C)NC(=O)C(C(C)C)NC2C=Cc3c(C(C)O)cc(nc3C2O)C(=O)OC4C)n1)C(N)=O (configuration not stated)	4µM*	.	4µM*	?	6.3µM*	.	2.5µM*	3.1µM*
CC(=O)Nc1ccc(C(=O)Nc2nc(-c3ccccn3)cs2)cc1	-11%	40	.	-15%	.	19	.	.
O=C(Nc1cc(C(F)(F)F)ccc1N1CCOCC1)c1cn2ccccc2n1	?	-16	-23%	0%	-12%	-2	.	.
C/C(CCc1oc2ccccc2c1-c1ccc(C)o1)=N/O	7.9µM*	-8	?	-18%	-14%	15	25µM*	16%
Cc1ccc(S(=O)(=O)N2CCC(=O)N(CCOCc3ccc(C(F)(F)F)cc3)CC2)cc1	?	-2	16µM*	?	?	7	2.2µM*	?
Cc1cc(C[n+]2ccccc2)c2nsnc2c1	?	-3	10%	.	0%	-1	3.5µM*	13µM*
Cc1ccc(CN2c3ccccc3-c3nc(SCC(=O)Nc4c(C)cc(C)cc4C)ncc3S2(=O)=O)cc1	.	.	.	-9%	?	.	.	.
COc1ccc(NC(=O)NNC(=O)COc2ccc3cc(Br)ccc3c2)cc1	23%	42	19%	30%	?	13	.	.
CCCc1cc2c(=O)c(-c3ccc4c(c3)OCCO4)c(C)oc2cc1OS(C)(=O)=O	2.2µM*	24	-27%	?	-21%	3	11µM*	-33%
COc1ccc(CCN(C)C2CCCN(S(=O)(=O)N(C)C)C2)cc1OC (configuration not stated)	-1%	.	-3%[46.1 µM]	24%	8%[46.1 µM]	.	.	.
O=C(CCC(=O)NNC(=O)Cc1ccccc1)NCc1ccccc1	-4%	-7	?	-3%	1%	-2	.	.
